Screening results: PubChem, National Center for Advancing Translational Sciences (NCATS)
NS1 inh: blocks influenza NS1 protein function; Potency, µM (highest dose often 46.1 µM), for inactives: at the top dose activity, positive = more growth; 270,000 compounds, 0.4% hits; AID 2326; calls by dose curve; further: actives are rising curves; nearly all actives have a fitted effect of over 50% in size
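OD600 was taken as the measure of yeast growth restored by compound in an NS1-expressing S. cerevisiae strain. Cells had been washed out of glucose medium and diluted 1:100 into galactose -URA medium, pH 6.0.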
Pf growth 48h: inhibits P. falciparum growth in the first generation, 48 h; P. falciparum luciferase growth in erythrocytes, 48 h; Potency, µM (doses to about 28.7 µM), for the others: at the top dose activity change, negative = inhibition, most hits filed as inhibitors; 310,000 compounds, 5.9% hits; further: on the % scale 0 is the no-effect control and ±100 the full control effect
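Here the parasites carry a stable luciferase gene and grow inside erythrocytes in Albumax-based RPMI medium with compound for one erythrocytic cycle. Activity is scored as loss of luminescent signal.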
HCV inhibitor: HCV inhibition. 340,000 compounds, 3.4% hits. Potency, µM (titrated, usually from 41.8 µM), for inactives: at the top dose activity change, negative = inhibition, usual class: inhibitors. Huh7.5.1 HCVcc-Cre infection, luciferase reporter, 44 h; further: on the % scale 0 is the no-effect control and ±100 the full control effect
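After 44 h co-culture of compound, cells and HCVcc-Cre (~0.5 moi), substrate is added for 15 min at room temperature and luciferase measured over 15 sec. Cells were seeded at 1,000/well and pre-cultured 4 h.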
Pf growth 96h: P. falciparum growth inhibition at 96 hour, primary screen for plastid delayed-death inhibitors | P. falciparum luciferase reporter growth, 96 h | Potency, µM (titrated, usually from 28.7 µM), for inactives: at the top dose activity change, negative = inhibition, most hits filed as inhibitors | 320,000 compounds, 6.9% hits; further: on the % scale 0 is the no-effect control and ±100 the full control effect
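Cell-based qHTS: luciferase-tagged P. falciparum in erythrocytes (2% hematocrit, 0.05% parasitemia final) incubated with compounds for 96 hours, 37 C, 5% CO2; luciferase detection reagent then added and luminescence measured.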
SARS PLpro yeast: inhibitors of SARS-CoV papain-like protease in yeast; S. cerevisiae expressing SARS-CoV PLpro, growth rescue; Potency, µM (series often up to 32.9 µM), for the others: at the top dose activity, positive = growth rescue, hits mostly activators; 330,000 compounds, 0.19% hits; calls by dose curve; further: 0% is about no effect; nearly all actives have a fitted effect of over 55% in size
AMA1 RON2 block: disrupts binding of P. falciparum AMA1 to RON2. 360,000 compounds, 0.2% hits. AlphaScreen AMA1-biotinylated RON2 peptide binding. AID 720542. Potency, µM (series often up to 58.2 µM), for inactives: top-dose activity change, negative = inhibition, hits mostly inhibitors;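 further: 0% = vehicle wells and -100% = peptide control; nearly all actives have a fitted effect of over 45% in size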
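AMA1 (3D7) with his tag at 25 nM final met compounds first, then biotinylated RON2 peptide at 25 nM; detection used donor plus acceptor beads, 10 µg/mL apiece, read by AlphaScreen after 30 min at room temperature.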
Starred values were filed as active, the others as inactive; ? = inconclusive; / = no result shown; [ ] = remark or other dose. Hits are enriched below; roughly 12% of the tested compounds scored in any of these assays. Unless noted, the call rests on the fitted dose curve; in most records, active means well fitted curve in the direction sought with a large enough effect; inconclusive means small, poorly fitted or top-dose-only effect, or another doubt; inactive means no such curve, though single readings can be large; an effect the other way counts as inactive or inconclusive. Potency means the concentration at half of the fitted maximal effect.

SMILES	NS1 inh	Pf growth 48h	HCV inhibitor	Pf growth 96h	SARS PLpro yeast	AMA1 RON2 block
CCCN(CCC)CC(O)Cn1cc(/C=C/C(=O)c2ccccc2)c2ccccc21 (stereo not given)	/	?	?	-14.6%	-4.9%	-23.1%
Cc1ccccc1N1CCN(c2ccccc2NC(=O)/C=C\C(=O)O)CC1	/	/	7.3%	/	/	-7.2%
COc1cc(O)c(C(CCN2CCCC(C)C2)c2cc(OC)c(OC)c(OC)c2)c(OC)c1 (stereo not given)	-5.6%	1.31µM*	-25.3%	0.522µM*	-0.2%	50.2%
Cc1ccc(Cl)c(OCC(=O)Nc2cc(S(=O)(=O)N3CCOCC3)ccc2N2CCCC2)c1	10.5%	11.7µM*	-28.7%	8.28µM*	7.8%	-17.7%
CCOc1ccccc1C(=O)Nc1ccccc1-c1ccccc1	-7.6%	13.3%	-22.3%	4.15µM*	-29.3%	14.8%
CCCCCCCCCCOc1cc2c(=O)c(C(=O)OCC)c[nH]c2cc1OCC	/	0.0015µM*	/	-103.0%	/	/
COc1cc(C2C(C#N)=C(N)Oc3c2ccc2ccccc32)ccc1OCC(=O)Nc1ccc(C)cc1 (stereo not given)	?	10.4µM*	2µM*	0.0%	6.5%	-12.1%[11.6 µM]
CCCn1c(C(C)Nc2nc(-c3ccc(Cl)c([N+](=O)[O-])c3)cs2)nc2cc(Cl)c(N3CCCCC3)cc21 (stereo not given)	20.6%	?	?	?	3.3%	36.3%
CCN(CC(=O)NCc1cccs1)C(=O)/C=C/c1cc(OC)ccc1OC	/	12.1%	-8.2%	-28.1%	4.7%	2.0%
C[C@@H]1CN([C@@H](C)CO)C(=O)CCCn2nncc2CO[C@@H]1CN(C)C(=O)c1ccncc1	/	/	/	/	/	0.7%
CCOc1ccc(CCNC(=O)c2ccc3c(c2)NC(=O)C2CCCN32)cc1OCC (stereo not given)	4.3%	5.22µM*	/	9.28µM*	-1.8%	/
c1ccc(Nc2nc3ccccc3n3nnnc23)cc1	0.2%	?	-9.2%	-61.4%	-1.2%	36.8%
COc1ccc(-c2cn(Cc3ccc(C(=O)NCc4ccc(C)cc4)cc3)c(C(C)N)n2)cc1 (stereo not given)	/	11.7µM*	?	?	0.4%	76.5%
CN(CC(=O)Nc1ccc(Cl)c(Cl)c1)C(=O)C12CC3CC(CC(C3)C1)C2	3.8%	?	?	7.38µM*	-18.4%	5.0%
Cc1cc(C)c2[nH]c(O)c(N=NC(=S)NCC3CCCO3)c2c1 (stereo not given)	-2.3%	?	-6.3%	?	-5.6%	52.7%
CC(C)Oc1ccc(/C=N/NC(=O)C(CSCc2ccccc2)NC(=O)c2ccc([N+](=O)[O-])cc2)cc1 (stereo not given)	-10.4%	11.7µM*	?	?	-8.5%	4.9%
O=C(c1cccc(F)c1)N1CCN(C(=O)C2CC2)CC1	7.1%	-3.4%	17.3%	0.329µM*	10.4%	19.2%
CC1=NNC(=O)C1C(c1ccccc1)C1C(=O)NN=C1C (stereo not given)	/	?	/	37.4%[1.15 µM]	0.2%	/
Cc1ccc(C(=O)NCC(C)NC(=O)c2ccc(C)c([N+](=O)[O-])c2)cc1[N+](=O)[O-] (stereo not given)	/	/	-12.9%	/	/	-1.4%
CCC(=O)N(C1=C(NC)C(=O)c2ccccc2C1=O)C(C)C	/	?	?	?	-0.1%	-6.7%
C#CCN(C)CC/C=C1\c2ccccc2CSc2ccccc21	-10.8%[9.22 µM]	13.1µM*	?	?	-14.0%	?
O=c1cc(O)c2sc(Nc3ccc(F)c(Cl)c3)nc2[nH]1	/	?	?	3.7µM*	-0.1%	4.2%
O=C(Nc1ccc(F)cc1)c1cc(S(=O)(=O)N2CCOCC2)cs1	-0.7%	28.4%	-27.5%	11.7µM*	0.4%	-11.7%
CC1(C)C[C@@H]1C(=O)N/C(=C\CCCCSC[C@H](N)C(=O)O)C(=O)O	/	-0.9%	10.2%	-24.4%	1.9%	-9.9%
CCNc1nc(NCC)n2c(SCC(=O)Nc3cccc(Cl)c3)nnc2n1	/	11.7µM*	?	5.22µM*	8.4%	-15.8%
CC(C)Cc1nnc(NC(=O)C2=COCCO2)s1	/	267.2%	9.4%	268.2%	4.0%	-1.2%
